Laboratory results reported in PubChem BioAssay (EPA / NIEHS).
Where “and” joins values, the source holds several entries; their conditions need not be identical. Equal entries are not always repeated. Calls of active or inactive are those of the source. How the source made its calls: active means hit-call score of the fitted dose curve at least 0.9, where 1 is the maximum; inactive means score below 0.9.

What follows are compounds tested on Collagen I, COL1A1 (gene 1277) (assay: BSK_MyoF_CollagenI: BioMAP Diversity Plus: MyoF Assay for Collagen I Biomarker Activity (AID 2284238)). Conditions: primary human lung fibroblasts.
Procedure: BSK_MyoF is a cell-based, multiplexed-readout assay that uses lung fibroblasts, […], with measurements taken at 24 hours after chemical dosing in a microplate: 96-well plate.BSK_MyoF_CollagenI is an assay component measured in the BSK_MyoF assay. It measures Collagen I antibody related to regulation of gene expression using ELISA technology.Data from the assay component BSK_MyoF_CollagenI was analyzed at the endpoint, BSK_MyoF_CollagenI, in the positive analysis fitting direction relative to DMSO as the negative control and baseline of activity. Using a type of binding reporter, gain or loss-of-signal activity can be used to understand protein changes. To generalize the intended target to other relatable targets, this assay endpoint is annotated to the 'cell adhesion molecules' intended target family, where the subfamily is 'collagen'.
The levels of cell surface (or secreted, indicated by the prefix "s") biomarker endpoints were measured by ELISA. Overt cytotoxicity to cells in confluent adherent cultures (all systems other than the BT system) was assessed by measuring total protein levels using sulforhodamine B (SRB) staining in parallel cultures at the time of biomarker measurements, indicated as SRB endpoints. For proliferation assays for adherent cell types, individual cell types are cultured at sub-confluence and relative cell numbers quantified by SRB staining at time points optimized for each system (48 h: 3C and CASM3C systems; 72 h: BT and HDF3CGF systems; 96 h: SAg system). SRB was performed by staining cells with 0.1% SRB after fixation with 10% TCA and reading wells at 560 nm.Viability and proliferation of PBMC (T cells) was quantified by Alamar Blue reduction for the SAg and BT systems. For PBMC viability (referred to as PBMC Cytotoxicity within the assay endpoint names), cells were plated (75,000/well in a 96-well plate) and then chemical samples added for 1 h before addition of activators, SEB and TSST-1 (20 ng/mL final concentration each). Cells were incubated for 90 h. Then, Alamar Blue (20 uL/well) (Invitrogen, Cat DAL1100) was added for 6 h, and the plates were read with a fluorescence microplate reader at 546/580 nm (excitation/emission). For PBMC proliferation, cells were plated and activated as above but incubated for only 16 h prior to addition of Alamar Blue. Plates were read after 6 h.

SMILES	AC50	outcome
CC(C)(C)C(O)C(Oc1ccc(-c2ccccc2)cc1)n1cncn1 (stereo not given)	36.9 µM (active)	
O=C(O)CCCc1ccc(N(CCCl)CCCl)cc1		inactive
CC(C)CCCCCCCOP(=O)(Oc1ccccc1)Oc1ccccc1	8.57 µM (active)	
CNC(=O)Oc1cc(C)c(SC)c(C)c1		inactive
O=C1C(Cl)=C(Cl)C(=O)C(Cl)=C1Cl	16.6 µM (active)	
CCCCCCCCCCCC#N	20.6 µM (active)	
O=S(=O)(c1ccccc1)c1ccccc1		inactive
CC(C)(C)C(=O)CCl		inactive
CC(=O)/C=C/c1ccccc1		inactive
Cc1ccc(OP(=O)(Oc2ccc(C)cc2)Oc2ccc(C)cc2)cc1 (tested in a mixture with another compound)	32.6 µM (active)	
CCCOC(=O)c1ccccc1C(=O)OCCC		inactive
O=C1C=CC(=O)C=C1	31.8 µM (active) and 25.3 µM (active)	
CC(C)(c1cc(Cl)c(O)c(Cl)c1)c1cc(Cl)c(O)c(Cl)c1	5.31 µM (active)	
O=c1[nH]c(Cl)c(Cl)cc1Cl		inactive
CC(C)COP(=O)(OCC(C)C)OCC(C)C		inactive
Nc1ccc(-c2ccc(N)c(N)c2)cc1N		inactive
C=CC(=O)OCC(CC)CCCC (stereo not given)		inactive
CCC(C)c1cc([N+](=O)[O-])cc([N+](=O)[O-])c1OC(=O)C=C(C)C (stereo not given)	4.1 µM (active)	
CC1(C)[C@H](C(=O)O[C@H](C#N)c2cccc(Oc3ccccc3)c2)[C@@H]1C=C(Br)Br		inactive
CCc1cc(C)cc(CC)c1-c1c(OC(=O)C(C)(C)C)n2n(c1=O)CCOCC2		inactive
COCC(=O)N(c1c(C)cccc1C)N1CCOC1=O		inactive
c1ccc(Nc2ccc3ccccc3c2)cc1	31 µM (active)	
O=[N+]([O-])C=Cc1ccccc1	14.2 µM (active)	
O=c1c2ccccc2c(=O)c2c1cc(Cl)c1[nH]c3c([nH]c12)c(Cl)cc1c(=O)c2ccccc2c(=O)c13		inactive
Clc1ccc(-c2ccccc2)cc1		inactive
Oc1cc(Cl)ccc1Cl		inactive
C=CCN(CC=C)C(=O)C(Cl)Cl		inactive
CC(C)CCCCCCCOC(=O)c1ccccc1C(=O)OCCCCCCCC(C)C		inactive
O=P1(NCCCl)OCCCN1CCCl (stereo not given)		inactive
COC(C)(C)CCC[C@H](C)C/C=C/C(C)=C/C(=O)OC(C)C		inactive
